The list is not random: actives were taken first. Their share in the collection is about 2.3%.
M1 antag: blocks human M1 muscarinic receptor; CHO-K1 hM1, Fluo-8 calcium fluorescence, ACh EC80 antagonist; P11229; inhibition, % at 3 µM; actives 1.3% (n = 360,000); AID 588852;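 active means percent inhibition above its own plate's cutoff, namely the mean of that plate's compound wells plus 3 SD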;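 further: peak over basal fluorescence ratio during 140 s after agonist addition; 0% = ACh EC80 plus DMSO and 100% = DMSO alone without agonist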
Target sequence (P11229 whole entry, looked up): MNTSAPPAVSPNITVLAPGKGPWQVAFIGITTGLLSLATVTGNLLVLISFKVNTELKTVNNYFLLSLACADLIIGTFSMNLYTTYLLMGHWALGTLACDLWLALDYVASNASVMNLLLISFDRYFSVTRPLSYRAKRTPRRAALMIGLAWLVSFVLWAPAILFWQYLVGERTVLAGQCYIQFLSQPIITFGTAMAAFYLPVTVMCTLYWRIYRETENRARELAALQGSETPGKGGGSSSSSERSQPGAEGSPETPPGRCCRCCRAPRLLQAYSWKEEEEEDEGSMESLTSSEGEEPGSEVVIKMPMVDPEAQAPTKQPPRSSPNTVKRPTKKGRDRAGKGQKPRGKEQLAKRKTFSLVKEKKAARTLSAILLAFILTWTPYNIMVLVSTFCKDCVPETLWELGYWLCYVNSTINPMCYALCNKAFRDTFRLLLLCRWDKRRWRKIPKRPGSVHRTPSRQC
CHO-K1 Ca PAM: counter-screen for M1 PAMs: effect in parental CHO-K1 cells; actives 0.02% (n = 360,000); ATP EC20, Fluo-8 calcium fluorescence; 0% at ATP EC20, 100% at ATP max; activation, % at 3 µM; AID 602247;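 active means activation above the run cutoff, the mean activation of all test compounds plus 3 SD, cut at about 40% in these data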;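 further: peak over basal fluorescence ratio in a 140 s read after ATP addition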
CHO-K1 Ca ag: M1 agonist counterscreen hit in parental CHO-K1 cells; activation, % at 3 µM; Fluo-8 calcium fluorescence; scaled to maximal ATP response, vehicle zero; AID 602248; actives 0.48% (n = 360,000); in the data active means activation above about 15%;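 further: untransfected CHO-K1 host cells lacking M1 receptor as counterscreen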
M1 PAM: positive allosteric modulators of human M1 muscarinic receptor; P11229; CHO-K1 hM1, Fluo-8 calcium fluorescence, ACh EC20; 0% = ACh EC20, 100% = maximal ACh; activation, % at 3 µM; actives 0.088% (n = 360,000); in the data active means activation above about 19%, passing the limit was not always enough
CHO-K1 Ca antag: nonselective inhibitor or artifact in parental CHO-K1 cells | inhibition, % at 3 µM | ATP-induced calcium, Fluo-8 fluorescence | actives 0.6% (n = 360,000);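 active means inhibition above a per-plate cutoff, the plate's mean sample inhibition plus 3 SD, cut at about 24% in these data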;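 further: 0% = DMSO plus EC80 ATP and 100% = DMSO alone without ATP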
M1 ag: agonists of human M1 muscarinic receptor; CHO-K1 hM1, Fluo-8 calcium fluorescence, agonist mode; 0% DMSO, 100% acetylcholine EC100; activation, % at 3 µM; AID 588814; P11229; actives 0.33% (n = 360,000);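 active means activation above the run's mean compound activation plus 3 SD, cut at about 16% in these data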;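 further: peak over basal fluorescence ratio within a 140 s kinetic read after compound addition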
Starred values were filed as active, the others as inactive; ! = not confirmed by another sample.

SMILES	M1 antag	CHO-K1 Ca PAM	CHO-K1 Ca ag	M1 PAM	CHO-K1 Ca antag	M1 ag
O=C(Nc1ccc2c(c1)OCCO2)c1c(Cl)cccc1Cl	32*	-5	0	-17	9	-5
CCOC(=O)Cc1csc(NC(=O)Nc2ccc(Cl)cc2)n1	32	-24	18*	-11	16	7
c1cnc2c(SCc3ccc(-c4nnco4)cc3)cccc2c1	-45	10	2	15	2	16*
Cc1ccc(C)c(N2N=C(C(=O)Nc3cccnc3)CCC2=O)c1	-20	16	1	18	9	1
COC(=O)c1cc2c(C)c(C)c3ccccn3c-2c1C(=O)OC	-5	10	1	5	0	-3
COc1cccc(S(=O)(=O)Nc2ccc(C(=O)Nc3ccncc3)cc2)c1	4	12	2	1	-5	-7
N#CC1=C(N)OC2=C(C(=O)CCC2)C1c1cc2c(cc1Br)OCO2 (stereo not given)	30*	-10	0	-11	29*	-8
Cc1nc2sc(C(c3ccc(Cl)cc3)N3CC(C)OC(C)C3)c(O)n2n1 (stereo not given)	-20	1	0	23*	20	11
NC(=O)C1Cc2ccccc2CN1S(=O)(=O)c1ccc(Cl)s1 (stereo not given)	-1	5	9	2	4	-2
O=C(Nc1cccc([N+](=O)[O-])c1)c1cc2ccccc2cc1O	22	4	16*	-12	10	10
CCN(CCn1cccn1)C(=O)c1ccc(OC2CCN(C(=O)COC)CC2)cc1	-4	-7	1	2	0	-2
COc1ccc(-c2cc(C(F)(F)F)nc(SCCC(=O)Nc3cc(C)on3)n2)cc1	-9	-2	0	5	-3	-2
CC12CCC(=O)C=C1CCC1C2CCC2(C)C(c3csc(N)n3)CCC12 (stereo not given)	79*	0	7	-27	5	1
Cc1ccc(S(=O)(=O)NCCC(=O)N2CCC(C(N)=O)CC2)cc1C	-20	7	1	24*	-11	1
O=C(CN1CCCC1)N1c2ccccc2Sc2ccccc21	97*	4	0	-22	-11	-5
CC1CCC(CC(=O)O)(C(=O)O)CC1 (stereo not given)	-18	20	1	7	-16	0
CCOC(=O)C1CCCN(c2nc3c(C)cccn3c(=O)c2/C=C(\C#N)C(=O)NCc2ccco2)C1 (stereo not given)	76*	10	2	-25	-18	62*
Cc1ccc(S(=O)(=O)NNC(=O)Nc2ccc(C)c(C)c2)c(C)c1	-12	6	2	11	-17	-2
Cc1cc(O)c(C(=O)/C=C/c2ccccc2O)c(=O)o1	-15	9	3	9	24*	-1
CCCCn1nnnc1C(c1ccc(OC)cc1)N1CCN(C/C=C/c2ccccc2)CC1 (stereo not given)	55*	11	2	-26	-25	-7
OC(CNC1CCCc2ccccc21)COc1ccc2ccccc2c1 (stereo not given)	6	27	7	6	-6	-1
COc1ccc(Nc2ncc(C(=O)N3CCN(Cc4ccccc4)CC3)c3ccccc23)cc1	32*	-5	5	-11	14	1
C(#CCN1CCOCC1)COCCCOC(c1ccccc1)c1ccccc1	-3	-9	0	-4	-36	-10
CCOC(=O)C1CCCN(C(=O)CSc2ccc(Br)cc2)C1 (stereo not given)	5	-10	0	-1	18	-7
CCOc1ccc(CCNC(=O)COC(=O)c2ccc(OC(C)C)cc2)cc1OCC	-12	-7	0	3	-16	-6
SMILES	M1 antag	CHO-K1 Ca PAM	CHO-K1 Ca ag	M1 PAM	CHO-K1 Ca antag	M1 ag
CC1=C(C(=O)Nc2cccnc2)C(c2ccc3c(c2)OCO3)C2=C(CCCC2=O)N1 (stereo not given)	-20	13	0	4	-5	-3
Cc1cccc(OCCC(=O)OCC(=O)N2c3ccccc3NC(=O)C2(C)C)c1	-1	12	13	-10	-7	1
CN1CCN(C(=O)c2ccc(CNS(=O)(=O)c3ccc(F)c(Cl)c3)cc2)CC1	-10	-9	0	13	16	-4
CC1CCCC(C)N1CCCNC(=O)c1ccc2c(c1)NC(=O)c1ccccc1S2 (stereo not given)	84*	0	0	-24	-11	-6
Cc1ccc2[nH]cc(S(=O)(=O)c3ccc(C)c(C)c3)c(=O)c2c1	4	-11	0	11	17	5
CC(C)N(CCNC(=O)c1ccc(CS(=O)(=O)c2c(Cl)cccc2Cl)o1)Cc1ccccc1	45*	8	1	-22	-12	-6
CC(CCN1C(N(C)C)=NC[C@@H]1C)c1ccccc1 (stereo not given in full)	31*	-14	0	-23	10	-14
CCn1c(=O)n(CC(=O)Nc2ccc(F)cc2)c(=O)c2ccccc21	-3	-13	0	1	29*	-5
CCC1(c2ccccc2)ON(c2c(Br)cccc2Br)C1=O (stereo not given)	-6	-19	0	5	5	-4
COc1cc(CC(=O)NCC2CCCCC2)cc(OC)c1OC	-16	-25	1	8	7	0
COCc1ccc(CN2CCCC(CCC(=O)NCc3ccc(C)o3)C2)o1 (stereo not given)	7	17	1	1	-14	-4
CC(C)(C)NC(=O)CSc1nc(Cc2ccccc2)nc2ccccc12	-9	18	0	5	-11	-3
NC(=O)CC[C@H](NC(=O)c1ccc(F)cc1)C(=O)OCC(=O)NCc1ccc2c(c1)OCO2	-7	32	1	3	-1	-2
O=C(N=C1SC2CS(=O)(=O)CC2N1CCc1ccccc1)C1CC1 (stereo not given)	-10	18	1	8	-16	-1
CN1CCN(C2=Cc3ccccc3Sc3cc(F)c(F)cc32)CC1	70*	20	2	-21	-4	-6
CCCNC1=C(C)C(=O)CC1	20	-8	0	-5	24*	-3
CSc1ccccc1NC(=S)NCc1ccc(Cl)cc1	26*	13	2	-10	-3	-2
CS(=O)(=O)c1ccc(-c2sc3ccccc3c2C(=O)N2CCN(c3ccc(F)cc3)CC2)cc1	9	19	2	-1	-13	-2
CN1CCc2c(c3ccccc3n2Cc2ccccc2)C1	66*!	4	0	-26	1	-7
CN(CCCN1CCCCC1)C(=O)c1cc(COc2ccc(F)cc2F)on1	38*	5	0	-21	-5	-7

Bioassay records deposited in PubChem BioAssay by The Scripps Research Institute Molecular Screening Center.
